What all share (assay): DAPPL (digital affinity profiling via proximity ligation, sequencing); 10 mM Tris-HCl pH 7.5, 50 mM NaCl, 1 mM DTT, 4% glycerol, room temperature, 30 min; GST-TFs on glutathione beads, 16-mer random dsDNA library, 0.1% formaldehyde crosslink after washing; high values mean tight binding
What all share (settings): protein: recombinant; tags: N-terminal GST; dsDNA, one strand shown

In assay [1] the target is T1, FLI1 (Homo sapiens, UniProt Q01543 1-452).
T1 sequence: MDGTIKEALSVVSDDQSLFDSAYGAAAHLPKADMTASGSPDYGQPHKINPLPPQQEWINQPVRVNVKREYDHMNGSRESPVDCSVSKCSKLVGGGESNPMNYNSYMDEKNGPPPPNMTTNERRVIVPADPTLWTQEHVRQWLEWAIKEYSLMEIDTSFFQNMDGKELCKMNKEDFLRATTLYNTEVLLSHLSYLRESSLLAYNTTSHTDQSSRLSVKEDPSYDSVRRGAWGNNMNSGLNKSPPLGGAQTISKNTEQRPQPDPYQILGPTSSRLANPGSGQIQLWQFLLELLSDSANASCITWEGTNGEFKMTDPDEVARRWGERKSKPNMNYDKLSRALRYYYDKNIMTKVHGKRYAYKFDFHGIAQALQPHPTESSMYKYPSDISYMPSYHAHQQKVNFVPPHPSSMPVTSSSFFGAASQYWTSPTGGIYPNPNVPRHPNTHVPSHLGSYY
A digest of the protocol: (§1)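 Human transcription factors fused to GST were expressed in yeast, captured on glutathione beads, given DNA barcodes and pooled with a GST-only negative control. Pools were incubated with 200 nmole of a 16-mer random double-stranded DNA library in Tris/NaCl/DTT/glycerol buffer at room temperature for 30 min. They were then washed, crosslinked with 0.1% formaldehyde, proximity-ligated (BsaI/T4 ligase, 1 h, 37 °C), PCR-amplified and sequenced on an Illumina NextSeq500. Binding signal is each 6-mer's read frequency for a factor divided by its frequency for the GST control.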

The target in assay [2] is T2, ELK1 (Homo sapiens, UniProt P19419 1-428).
T2 sequence: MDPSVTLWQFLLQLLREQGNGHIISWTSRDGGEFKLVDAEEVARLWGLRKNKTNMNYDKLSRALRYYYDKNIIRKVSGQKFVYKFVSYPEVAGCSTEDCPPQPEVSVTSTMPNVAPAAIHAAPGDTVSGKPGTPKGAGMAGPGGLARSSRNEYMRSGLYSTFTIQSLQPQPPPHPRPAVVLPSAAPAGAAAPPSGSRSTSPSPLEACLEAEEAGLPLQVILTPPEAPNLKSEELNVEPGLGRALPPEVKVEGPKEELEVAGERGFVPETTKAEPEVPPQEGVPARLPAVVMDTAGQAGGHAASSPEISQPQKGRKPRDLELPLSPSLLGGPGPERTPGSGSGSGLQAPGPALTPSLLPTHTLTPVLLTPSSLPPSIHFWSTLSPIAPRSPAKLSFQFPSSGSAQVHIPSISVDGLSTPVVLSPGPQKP
In outline: as §1

The target of assay [3] is T3, ERG (Homo sapiens, UniProt P11308 1-479).
T3 sequence: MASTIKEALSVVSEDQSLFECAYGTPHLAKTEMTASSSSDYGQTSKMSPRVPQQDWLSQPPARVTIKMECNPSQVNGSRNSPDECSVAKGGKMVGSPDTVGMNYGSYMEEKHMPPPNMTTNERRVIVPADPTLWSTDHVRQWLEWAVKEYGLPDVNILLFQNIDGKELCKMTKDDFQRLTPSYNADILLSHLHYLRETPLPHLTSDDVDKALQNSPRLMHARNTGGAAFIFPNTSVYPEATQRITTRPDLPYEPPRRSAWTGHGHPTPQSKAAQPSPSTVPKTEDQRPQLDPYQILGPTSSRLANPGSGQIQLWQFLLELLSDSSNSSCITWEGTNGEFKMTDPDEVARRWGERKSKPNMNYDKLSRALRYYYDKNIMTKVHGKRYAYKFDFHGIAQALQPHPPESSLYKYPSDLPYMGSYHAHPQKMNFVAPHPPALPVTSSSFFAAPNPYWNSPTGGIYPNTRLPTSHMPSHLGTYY
A digest of the protocol:
as §1

Assay [4] concerns the target ELF1 (Homo sapiens, UniProt P32519 1-619). In outline:
as §1

The target of assay [5] is T4, EHF (Homo sapiens, UniProt Q9NZC4 1-300).
T4 sequence: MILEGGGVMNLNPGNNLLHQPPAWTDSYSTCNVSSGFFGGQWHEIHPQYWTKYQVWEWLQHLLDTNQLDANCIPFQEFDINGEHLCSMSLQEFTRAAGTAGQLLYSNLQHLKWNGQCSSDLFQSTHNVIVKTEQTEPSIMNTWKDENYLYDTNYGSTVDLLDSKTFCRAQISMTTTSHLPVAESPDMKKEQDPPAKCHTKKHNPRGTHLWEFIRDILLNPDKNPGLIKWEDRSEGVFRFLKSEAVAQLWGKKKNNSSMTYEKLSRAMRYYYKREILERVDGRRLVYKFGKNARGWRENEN
In outline: as §1

For assay [6], the target named is T5, SPIC (Homo sapiens, UniProt Q8N5J4 1-248).
T5 sequence: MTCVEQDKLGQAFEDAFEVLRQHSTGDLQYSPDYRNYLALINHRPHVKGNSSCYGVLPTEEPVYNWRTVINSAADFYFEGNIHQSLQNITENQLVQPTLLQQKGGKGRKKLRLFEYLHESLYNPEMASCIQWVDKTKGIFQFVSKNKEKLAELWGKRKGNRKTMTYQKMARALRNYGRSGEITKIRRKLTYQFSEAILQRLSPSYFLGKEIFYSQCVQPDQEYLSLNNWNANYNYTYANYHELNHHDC
In outline: as §1

Assay [7] has as its target ELF4 (Homo sapiens, UniProt Q99607 1-663). In outline:
as §1

In assay [8] the target is T6, ELK4 (Homo sapiens, UniProt P28324-2 1-405).
T6 sequence: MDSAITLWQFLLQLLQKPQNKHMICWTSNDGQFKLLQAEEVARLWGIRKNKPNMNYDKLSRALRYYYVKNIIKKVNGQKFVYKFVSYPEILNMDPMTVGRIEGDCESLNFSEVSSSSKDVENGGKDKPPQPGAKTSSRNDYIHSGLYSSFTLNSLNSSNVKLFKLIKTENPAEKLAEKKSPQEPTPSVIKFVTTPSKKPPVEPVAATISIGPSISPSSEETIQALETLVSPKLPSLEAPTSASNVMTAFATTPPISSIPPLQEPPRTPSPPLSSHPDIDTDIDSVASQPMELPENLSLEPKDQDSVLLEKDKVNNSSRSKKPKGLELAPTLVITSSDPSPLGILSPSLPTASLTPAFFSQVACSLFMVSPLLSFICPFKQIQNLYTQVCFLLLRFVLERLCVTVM
In outline:
as §1

Assay [9] addresses T7, ERF (Homo sapiens, UniProt P50548 1-548).
T7 sequence: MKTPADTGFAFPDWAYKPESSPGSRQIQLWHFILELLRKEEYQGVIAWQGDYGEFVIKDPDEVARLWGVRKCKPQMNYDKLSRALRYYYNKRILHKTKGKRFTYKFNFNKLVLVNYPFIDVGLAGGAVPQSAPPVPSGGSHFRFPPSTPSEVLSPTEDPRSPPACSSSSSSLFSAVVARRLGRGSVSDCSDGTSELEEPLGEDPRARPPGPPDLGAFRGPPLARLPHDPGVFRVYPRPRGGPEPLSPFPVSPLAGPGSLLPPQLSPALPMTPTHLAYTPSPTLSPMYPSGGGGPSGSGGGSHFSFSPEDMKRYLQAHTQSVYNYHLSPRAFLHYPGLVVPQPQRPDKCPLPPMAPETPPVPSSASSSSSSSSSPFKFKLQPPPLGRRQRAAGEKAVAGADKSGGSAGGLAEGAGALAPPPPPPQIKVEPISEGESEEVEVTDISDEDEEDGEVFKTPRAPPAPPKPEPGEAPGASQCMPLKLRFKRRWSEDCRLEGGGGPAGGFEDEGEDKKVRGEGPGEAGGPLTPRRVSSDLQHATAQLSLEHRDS
A digest of the protocol: as §1

For assay [10], the target named is T8, ETV3L (Homo sapiens, UniProt Q6ZN32 1-361).
T8 sequence: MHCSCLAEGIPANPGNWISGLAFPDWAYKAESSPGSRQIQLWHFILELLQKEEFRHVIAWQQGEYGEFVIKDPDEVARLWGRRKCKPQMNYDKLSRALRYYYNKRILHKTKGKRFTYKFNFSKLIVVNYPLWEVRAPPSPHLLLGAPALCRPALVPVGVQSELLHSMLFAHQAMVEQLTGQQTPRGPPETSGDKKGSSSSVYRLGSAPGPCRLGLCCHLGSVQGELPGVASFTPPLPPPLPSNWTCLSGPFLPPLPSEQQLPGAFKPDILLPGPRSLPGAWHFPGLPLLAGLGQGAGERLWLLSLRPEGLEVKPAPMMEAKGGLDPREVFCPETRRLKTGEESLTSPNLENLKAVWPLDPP
In outline:
as §1

Assay [11] has as its target T9, ETV3 (Homo sapiens, UniProt P41162-2 1-143).
T9 sequence: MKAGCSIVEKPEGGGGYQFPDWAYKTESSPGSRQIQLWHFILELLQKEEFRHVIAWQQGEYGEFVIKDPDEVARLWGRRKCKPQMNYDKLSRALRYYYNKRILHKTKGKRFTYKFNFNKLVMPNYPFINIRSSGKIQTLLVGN
A digest of the protocol:
as §1

Chain of ELF1 (P32519 whole entry): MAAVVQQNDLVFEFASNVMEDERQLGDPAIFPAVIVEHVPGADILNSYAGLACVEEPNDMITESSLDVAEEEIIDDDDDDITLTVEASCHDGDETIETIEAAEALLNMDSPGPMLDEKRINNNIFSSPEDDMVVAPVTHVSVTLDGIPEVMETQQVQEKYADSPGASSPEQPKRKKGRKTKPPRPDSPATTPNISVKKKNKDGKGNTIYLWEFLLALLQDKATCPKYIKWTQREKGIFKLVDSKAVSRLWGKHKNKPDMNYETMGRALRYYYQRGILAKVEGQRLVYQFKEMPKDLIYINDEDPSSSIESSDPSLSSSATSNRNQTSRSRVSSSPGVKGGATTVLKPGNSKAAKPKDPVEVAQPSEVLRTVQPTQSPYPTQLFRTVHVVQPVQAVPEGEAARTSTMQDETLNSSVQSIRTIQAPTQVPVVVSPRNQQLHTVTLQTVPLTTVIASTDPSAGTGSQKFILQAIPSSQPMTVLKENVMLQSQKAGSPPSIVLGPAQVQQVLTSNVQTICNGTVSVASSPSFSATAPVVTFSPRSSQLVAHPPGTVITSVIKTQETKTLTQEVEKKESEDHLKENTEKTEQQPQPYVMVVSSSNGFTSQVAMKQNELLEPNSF
Chain of ELF4 (Q99607 whole entry): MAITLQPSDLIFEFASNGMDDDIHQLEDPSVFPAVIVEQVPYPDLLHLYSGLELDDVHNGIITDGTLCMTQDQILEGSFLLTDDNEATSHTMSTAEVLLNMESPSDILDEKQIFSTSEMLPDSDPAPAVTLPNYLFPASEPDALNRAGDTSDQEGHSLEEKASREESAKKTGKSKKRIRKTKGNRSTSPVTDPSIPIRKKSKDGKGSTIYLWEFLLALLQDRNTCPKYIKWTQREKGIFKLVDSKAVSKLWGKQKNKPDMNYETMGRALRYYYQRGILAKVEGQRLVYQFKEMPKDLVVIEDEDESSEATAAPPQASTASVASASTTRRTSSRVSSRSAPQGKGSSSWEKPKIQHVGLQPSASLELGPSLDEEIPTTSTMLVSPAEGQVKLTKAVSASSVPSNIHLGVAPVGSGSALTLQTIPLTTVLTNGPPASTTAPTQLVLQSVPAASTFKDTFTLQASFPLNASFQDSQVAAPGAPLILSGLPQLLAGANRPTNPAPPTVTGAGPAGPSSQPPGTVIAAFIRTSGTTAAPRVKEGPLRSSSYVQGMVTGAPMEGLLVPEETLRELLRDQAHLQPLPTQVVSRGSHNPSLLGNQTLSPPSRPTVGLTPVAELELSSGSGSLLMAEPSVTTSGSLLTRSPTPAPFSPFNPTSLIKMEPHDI

On to CGCCAT, for which the binding signal in assay [1] was 1.08 fold enrichment (6-mer frequency, TF over GST control); in assay [2], 1.01 fold enrichment (6-mer frequency, TF over GST control); in [3], 1.02 fold enrichment (6-mer frequency, TF over GST control); in [4], 1.02 fold enrichment (6-mer frequency, TF over GST control); in assay [5], 1.01 fold enrichment (6-mer frequency, TF over GST control); in assay [6] it was 1.06 fold enrichment (6-mer frequency, TF over GST control). Besides, the binding signal in [7] is 1.12 fold enrichment (6-mer frequency, TF over GST control); in assay [8], 1.1 fold enrichment (6-mer frequency, TF over GST control); in assay [9], 1.08 fold enrichment (6-mer frequency, TF over GST control); in assay [10], 1.08 fold enrichment (6-mer frequency, TF over GST control); in assay [11], 1.02 fold enrichment (6-mer frequency, TF over GST control).

For the origin of these results see paper PMC7862700, “An all-to-all approach to the identification of sequence-specific readers for epigenetic DNA modifications on cytosine”.
